Assay outcomes: PubChem, National Center for Advancing Translational Sciences (NCATS)
In the library only some 5.8% were active in any assay of this set; here they are far more common.
TRPV1 potentiator – HTS Assay for Compounds that Act as Potentiators of the Vanilloid Receptor 1. Transient receptor potential cation channel subfamily V member 1 (Homo sapiens), Q8NER1. TRPV1-expressing cells, Fluo-8 calcium influx, capsaicin EC20 potentiation. potentiation, % at 8.33 µM. actives 0.02% (n = 320,000); in the data active = potentiation above about 80%; inconclusive = between about 30% and that limit
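TRPV1-expressing cells were cultured overnight at 35.5C and loaded with Fluo-8 calcium dye for 40 to 90 min at room temperature. After a 10 s baseline, compound was added and calcium influx was read kinetically for 3 min (ex 480/em 520 nm).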
RORgamma inh – qHTS for inhibitors of ROR gamma transcriptional activity | actives 5.4% (n = 310,000) | Potency, µM (series often up to 53.6 µM), usual class: inhibitors | Nuclear receptor ROR-gamma (Mus musculus), P51450 | Drosophila S2 Gal4-RORgamma UAS-luciferase reporter, 20 h; note: nearly all actives have a fitted effect of over 60% in size
Target sequence (P51450 whole entry, looked up, the tested form may be a part): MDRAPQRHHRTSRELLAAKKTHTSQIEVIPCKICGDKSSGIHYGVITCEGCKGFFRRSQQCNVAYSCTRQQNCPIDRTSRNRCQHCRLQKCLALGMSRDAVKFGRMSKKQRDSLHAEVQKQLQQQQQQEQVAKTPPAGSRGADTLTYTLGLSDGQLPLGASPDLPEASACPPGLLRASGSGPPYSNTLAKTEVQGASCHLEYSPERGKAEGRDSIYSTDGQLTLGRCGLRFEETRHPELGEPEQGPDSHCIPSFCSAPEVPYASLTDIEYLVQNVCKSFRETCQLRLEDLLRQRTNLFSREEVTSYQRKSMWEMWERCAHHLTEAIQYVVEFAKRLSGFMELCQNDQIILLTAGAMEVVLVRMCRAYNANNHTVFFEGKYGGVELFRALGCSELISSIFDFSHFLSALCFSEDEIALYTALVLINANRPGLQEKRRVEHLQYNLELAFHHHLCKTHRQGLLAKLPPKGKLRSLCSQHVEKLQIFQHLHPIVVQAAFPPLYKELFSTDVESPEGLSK
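Luminescence from a UAS-regulated Photinus luciferase reporter in stably transfected Drosophila Schneider cells is measured; decreased signal marks ROR gamma inhibition. Fusion expression is induced by 700 uM copper sulfate for 20 hr.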
Gal4-VP16 FLuc – VP16 counterscreen qHTS for inhibitors of ROR gamma transcriptional activity | Potency, µM (top dose mostly 53.6 µM), most hits filed as inhibitors | Drosophila S2 Gal4-VP16 UAS-luciferase, luminescence, 20 h | actives 3.5% (n = 310,000);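 note: Gal4-VP16 expression switched on by copper sulfate through the metallothionein promoter; nearly all actives have a fitted effect of over 50% in size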
TRPV1 agonist – HTS Assay for Compounds that Act as Agonists of the Vanilloid Receptor 1 | Transient receptor potential cation channel subfamily V member 1 (Homo sapiens), Q8NER1 | TRPV1-expressing cells, Fluo-8 calcium influx, agonist mode | activation, % at 8.33 µM | actives 0.19% (n = 320,000) | AID 540275, 2011; in the data active = activation above about 80%; inconclusive = between about 30% and that limit
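Fluo-8 calcium influx in TRPV1-expressing cells, kinetic read (ex 480/em 520 nm). Compound added and read 3 min for agonist activity, followed by capsaicin at EC20 final and 2 min further read for enhancement.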
uPA surface inh – qHTS for Inhibitors of Cell Surface uPA Generation; cell surface uPA generation assay, qHTS; Potency, µM (top dose mostly 38.3 µM), usual class: inhibitors; actives 0.31% (n = 330,000); active = well fitted inhibition curve with a large enough effect; inconclusive = small, poorly fitted or top-dose-only effect; inactive = no such curve, though single readings can be large or run the other way; tested in mouse RAW 264.7 cells; note: nearly all actives have a fitted effect of over 55% in size
Each line names hits and unclear results; the compound was inactive in the other large screens. Unless noted, calls come from the whole dose curve; as a rule, active = well fitted curve in the direction sought with a large enough effect; inconclusive = small, poorly fitted or top-dose-only effect, or another doubt; inactive = no such curve, though single readings can be large; an effect the other way counts as inactive or inconclusive.

Cc1ccc(NC(=S)NCc2ccco2)c(C)c1	RORgamma inh 16µM, Gal4-VP16 FLuc inconclusive
Cc1cc(S(=O)(=O)NCc2ccccc2)ccc1OCC(=O)NCc1ccccn1	none
COc1ccc(-c2ccc(SC)nn2)cc1	RORgamma inh 10µM, Gal4-VP16 FLuc inconclusive
Cc1nn2c(nc(N3CCCCC3)c3ccccc32)c1C=O	RORgamma inh inconclusive, TRPV1 agonist inconclusive
Cc1ccc(/C=N/NC(=O)Cc2ccc(Cl)cc2)c(O)c1	RORgamma inh 0.22µM, Gal4-VP16 FLuc 0.56µM
CC(C)(C)OC(=O)N1CCCC1C(=O)NC1COC2CC(n3cc(F)c(=O)[nH]c3=O)OC12 (stereo not drawn)	none (no result: TRPV1 potentiator, TRPV1 agonist, uPA surface inh)
Cc1nc2cnc(N3CCOCC3)nc2n(Cc2cccs2)c1=O	none (no result: TRPV1 potentiator, TRPV1 agonist, uPA surface inh)
O=C(NC(=S)N(CCc1ccccc1)CCc1ccccc1)c1ccco1	RORgamma inh 0.11µM, Gal4-VP16 FLuc 0.045µM, TRPV1 agonist inconclusive
CN(c1ccccc1)S(=O)(=O)c1ccc(C(=O)N2CCCC(C(F)(F)F)C2)cc1 (stereo not drawn)	TRPV1 agonist inconclusive
CC(C)(C)OC(=O)NCc1ccc(CNC(=O)c2nc[nH]c2C(=O)NCc2ccccc2)cc1	none (no result: RORgamma inh, Gal4-VP16 FLuc)
NC(=O)C1CCN(C(=O)CCSCc2ccc(Cl)c(Cl)c2)CC1	TRPV1 agonist 88.0
CCOc1ccc(NC(=O)CN2CC(c3ccccc3)CC2=O)cc1 (stereo not drawn)	TRPV1 potentiator inconclusive, RORgamma inh inconclusive
Cc1ccc(OCc2ccc(C(=O)O)o2)c([N+](=O)[O-])c1	none
O=C(NCc1cccs1)c1nc2c(nnn2Cc2ccccc2Cl)c(=O)[nH]1	RORgamma inh 10µM, Gal4-VP16 FLuc 2.8µM
Cc1nnc(C)c2c(C)n(C(C)c3ccccc3)c(C)c12 (stereo not drawn)	none
CC(C)(C)OC(=O)NCc1ccc(CNC(=O)c2[nH]cnc2C(=O)N[C@@H](Cc2ccccc2)C(=O)OCc2ccccc2)cc1	RORgamma inh 11µM, Gal4-VP16 FLuc inconclusive
O=C(NNc1nc2ccccc2s1)c1ccc(F)cc1	RORgamma inh 0.56µM, Gal4-VP16 FLuc 1.3µM
COc1ccc(CCNC(=O)COC(=O)COc2ccc(C#N)cc2)cc1	TRPV1 potentiator inconclusive
CCOc1ccc(CC2S/C(=N/c3ccccn3)NC2=O)cc1 (stereo not drawn)	RORgamma inh 3.2µM, Gal4-VP16 FLuc 5µM
CCN1C(C)=C(C(=O)OC)C(c2ccccc2)N2C(=O)[C@@]3(C(=O)OC)O[C@@]12C1C(=O)N(c2ccccc2)C(=O)C13 (stereo partly drawn)	none (no result: TRPV1 potentiator, TRPV1 agonist, uPA surface inh)
C=CCOC(=O)C1=C[C@@H](c2csc3ccccc23)[C@H](CCCO)[C@@H](OCC)O1	none (no result: TRPV1 potentiator, RORgamma inh, Gal4-VP16 FLuc, TRPV1 agonist)
CC[C@H](C)[C@H](NC(=O)[C@H](Cc1ccc(O)cc1)NC(=O)[C@@H]1CCCN1C(=O)[C@@H](N)CCCN=C(N)N)C(=O)N[C@@H](CC(C)C)C(=O)O	none (no result: TRPV1 potentiator, TRPV1 agonist, uPA surface inh)
Cc1ccc(C(=O)N2CCN(S(=O)(=O)c3cc(Br)ccc3Br)CC2)o1	none
O=C1NC2=C(CCc3ccccc32)C(c2ccccc2)N1 (stereo not drawn)	none
CC1=C(C(=O)OCc2ccccc2)C(c2ccc(Br)cc2)NC(=O)N1CCCC(=O)O (stereo not drawn)	RORgamma inh inconclusive
COc1ccc(N2CCN(C3CCCN(C(=O)CSC)C3)CC2)cc1 (stereo not drawn)	none
CCN(CC)S(=O)(=O)c1ccc(NC(=S)Nc2ccc(F)cc2)cc1	none
CN(C)c1ccc(CNc2ncnc3sccc23)cc1	RORgamma inh inconclusive, Gal4-VP16 FLuc 7.1µM
Cc1ccc(S(=O)(=O)N2CCN(C(=O)c3cc(S(=O)(=O)N(C)C)ccc3N3CCCC3)CC2)cc1	none (no result: RORgamma inh, Gal4-VP16 FLuc)
NC(=O)[C@@H]1CCCN1C(=O)C(Cc1cnc[nH]1)NC(=O)C1CCC(=O)N1 (stereo partly drawn)	none (no result: TRPV1 potentiator, TRPV1 agonist, uPA surface inh)
C=CCN(CC=C)C(=S)NC(=O)/C=C/c1ccc(OC)cc1	none
O=C(Nc1ccc(F)cc1)NC1CCCCC1	TRPV1 agonist inconclusive
O=C(NNc1nc2c(F)cc(F)cc2s1)c1ccccc1	RORgamma inh 5µM, Gal4-VP16 FLuc inconclusive
COC(=O)c1ccc(C(NC(=O)OCc2ccccc2)/C(C)=C/[C@@H](C)C(=O)N(C)Cc2cccnc2)cc1 (stereo partly drawn)	RORgamma inh inconclusive (no result: TRPV1 potentiator, TRPV1 agonist, uPA surface inh)
O=C(N/N=C/c1ccc(Br)s1)c1cccs1	RORgamma inh 3.2µM, Gal4-VP16 FLuc 5µM, TRPV1 agonist inconclusive
C#CC(=O)N(c1ccc(OC)c(OC)c1)C(C(=O)NC1CCCC1)c1cccs1 (stereo not drawn)	RORgamma inh 2.51µM, Gal4-VP16 FLuc 8.91µM
Cc1ccc(S(=O)(=O)CNC(=S)c2cccc(Cl)c2)cc1	RORgamma inh 22µM, Gal4-VP16 FLuc inconclusive
COc1ccccc1CN(Cc1nc2ccccc2c(=O)[nH]1)C(=O)Nc1ccccc1	RORgamma inh 10µM, Gal4-VP16 FLuc inconclusive
O=C1CSC(=NC2CCCCC2)N1	RORgamma inh inconclusive, Gal4-VP16 FLuc inconclusive
COc1ccc(C(=O)OCc2nc(N)nc(Nc3ccccc3C)n2)cc1OC	RORgamma inh 18µM
Clc1ccccc1N=C1NN=C(c2cccs2)CS1	RORgamma inh 11.2µM, Gal4-VP16 FLuc inconclusive
Cc1cc(C(=O)NC(=S)Nc2cccc(C(=O)O)c2C)ccc1[N+](=O)[O-]	none
CC(C)(CC(=O)O)CC(=O)N1CCCN(c2nccc(C(F)(F)F)n2)CC1	none
COc1ccc2c(c1)C(=O)[C@@H](OC(=O)Nc1ccc(C)c(Br)c1)[C@H](c1ccc(OC)c(Br)c1)O2	none (no result: TRPV1 potentiator, TRPV1 agonist, uPA surface inh)
O=C(N/N=C/c1ccco1)c1cc([N+](=O)[O-])cc([N+](=O)[O-])c1	RORgamma inh 5.6µM, Gal4-VP16 FLuc 10µM
Cn1c(C(=O)c2ccccc2)nc2ccccc21	none
Cc1ccc(NC(=O)/C(=C\c2cccnc2)NC(=O)c2ccccc2)cc1	none
Cc1ccc(-n2cc(-c3ccccc3)c3c(NN4CCOCC4)ncnc32)cc1	RORgamma inh inconclusive, Gal4-VP16 FLuc inconclusive, TRPV1 agonist inconclusive
CC(=O)c1c(CSc2ccccc2)oc2ccc(O)c(CN(C)C)c12	none
COc1ccc(NC(=O)C2CC(=O)N/C(=N/NC(=O)c3ccc(Cl)cc3)S2)cc1 (stereo not drawn)	RORgamma inh 1.3µM (no result: TRPV1 potentiator, TRPV1 agonist)
[O-]/C(=C(\C(=S)Nc1cccc2ccccc12)[n+]1ccccc1)c1ccc2c(c1)OCCO2	RORgamma inh 12.6µM, Gal4-VP16 FLuc inconclusive (no result: uPA surface inh)
Cc1noc(NC(=O)c2ccc(Cl)c(Cl)c2)c1Cl	RORgamma inh inconclusive, Gal4-VP16 FLuc 18µM, TRPV1 agonist inconclusive, uPA surface inh inconclusive
CN(CC(=O)Nc1ccccc1Br)C(=O)c1ccc(-c2ccc(Cl)cc2)o1	RORgamma inh inconclusive, Gal4-VP16 FLuc 5.62µM, uPA surface inh inconclusive
Cc1cc(-c2n[nH]c(=S)n2/N=C/c2ccc(C)s2)n[nH]1	none
COCCC1CCCCN1C(=O)c1cc(COc2ccc(-n3cncn3)cc2)on1 (stereo not drawn)	Gal4-VP16 FLuc 8.9µM
O=C(NCC(=O)N1CCN(c2ccc([N+](=O)[O-])cc2)CC1)c1ccco1	none (no result: TRPV1 potentiator, RORgamma inh, Gal4-VP16 FLuc, TRPV1 agonist)
